Wnt bcat act = Wnt/beta-catenin pathway activation | Wnt/beta-catenin reporter cell assay, activator, plate reader | activation, % at 9.35 µM | 300,000 compounds, 1.2% hits; in the data active = activation above about 30%, passing the limit was not always enough; inconclusive = no clear call, values can overlap the other calls;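 also: 0% = neutral control wells and 100% = positive control wells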
C2C12 statin = suppression of simvastatin myotoxicity; C2C12 myotubes + simvastatin, ATP luminescence, 48 h; scaled: DMSO 0, geranylgeraniol control 100; rescue of ATP level, % at 7.49 µM; 330,000 compounds, 0.78% hits;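 active = mean ATP rescue above about 67%, or every replicate alone reaching that limit, limit read from the data, passing the limit was not always enough; inconclusive = no clear call, values can overlap the other calls; inactive = mean under the limit and some replicate under it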;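 also: myotubes were challenged with 10 µM simvastatin during compound exposure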
MITF TRPM1 inh = reduces MITF-dependent TRPM1 promoter luciferase signal | SK-MEL-5 TRPM1 promoter luciferase, 24 h | inhibition, % at 12.5 µM | 330,000 compounds, 0.83% hits;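 active = mean inhibition across replicates of 60% or more, whatever share of single replicates reaches that level; inconclusive = some that reach 60%, reason not given; inactive = mean inhibition across replicates below 60%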
esBAF inh = SWI/SNF esBAF complex inhibition | reporter increase, % at 12.5 µM | mouse ES cells, Bmi1-luciferase knock-in reporter, 24 h; 100% = twice the neutral-well signal | 350,000 compounds, 2% hits | AID 602393; in the data active = activation above about 40%; inconclusive = no clear call, values can overlap the other calls;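 also: 0% = median of the plate's neutral control wells and 100% = double that signal; a rise in the Bmi1 reporter signal indicates esBAF inhibition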
LMP1 NFkB inh = inhibitors of Epstein-Barr LMP1-induced NF-kappaB reporter; LMP1-induced NF-kappaB luciferase reporter cells, luminescence; inhibition, % at 12.5 µM; 350,000 compounds, 0.69% hits; AID 504558; in the data active = inhibition above about 41%; inconclusive = no clear call, values can overlap the other calls;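 also: 0% = neutral control wells and 100% = reference inhibitor control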
MITF act = MITF TRPM1 promoter activation in melanoma cells; SK-MEL-5 TRPM1-promoter luciferase, 24 h; % of positive control, neutral wells = 0; AID 588334; activation, % at 12.5 µM; 300,000 compounds, 0.75% hits;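 active = mean activation of at least 80% with every replicate also reaching 80%; inconclusive = mean reaches 80% but some replicate falls short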;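 also: 0% = neutral control wells and 100% = parthenolide positive control wells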
* = called active by the depositor; ? = inconclusive; · = no result shown. The list is not random: actives were taken first. Their share in the collection is about 4%.

SMILES	Wnt bcat act	C2C12 statin	MITF TRPM1 inh	esBAF inh	LMP1 NFkB inh	MITF act
Nc1nnc(CC(=O)N/N=C/c2ccc(-c3cccc(C(=O)O)c3)o2)s1	37.8*	·	-7.3	·	-3.2	8.1
COC(=O)c1ccc(C2CC(=O)NC3=C2C(=O)CCC3)cc1 (stereo not given)	·	113.9*	14.0	-3.6	-6.7	-13.5
Cc1ccc(CSc2nnc(Nc3ccc(C)cc3)s2)cc1	·	4.3	1.8	-1.1	-0.9	·
c1coc(CNc2nc3ccccc3s2)c1	35.6*	13.9	-25.8	27.7	-14.9	28.6
COc1ccc(C2/C(=C(/O)c3ccc(C)cc3)C(=O)C(=O)N2C)c(OC)c1 (stereo not given)	0.3	7.2	5.5	6.2	11.7	-4.9
CN(CC(=O)Nc1cccc(F)c1)C(=O)c1cc2c(s1)CCCCC2	·	-38.5	-2.6	5.1	-0.1	7.9
CCN1CCCC1CNC(=O)c1ccc2c(c1)NC(=O)/C(=C\c1ccc(C)cc1)S2 (stereo not given)	-4.0	1.6	80.8*	-54.5	-22.5	-81.5
CN(C)CCCNc1nc2cc(-c3ccc4c(ccn4C)c3)sc2c(=O)n1C	1.5	3.6	·	67.2*	·	·
COc1ccc(C(=O)Nc2ccc3ccccc3n2)cc1OC	21.5	-13.3	-49.1	70.4*	-27.8	53.1
COc1ccc(NC(=O)CN(C)C(=O)/C=C/c2ccc(OCc3ccccc3)cc2)cc1	-1.1	-6.2	21.8	-1.3	-4.4	-23.4
COc1cccc(OC)c1-c1nn2c(-c3ccco3)nnc2s1	·	-2.7	-20.5	54.3*	-5.1	·
COc1ccccc1NS(=O)(=O)c1ccc(OC)c(OC)c1	-2.8	21.7	-1.3	1.7	-0.4	1.3
CC(=O)N1CN(CCCn2ccnc2)Cc2c1sc1c2CCCC1	-1.4	5.4	1.0	-2.6	5.2	·
Cc1nn(C(=O)c2cccs2)c(N)c1-c1ccccc1	46.7*	5.4	-96.3	85.3*	-31.1	89.5*
CC(=O)N1c2ccc(S(=O)(=O)NCCC(=O)NCc3ccc(N(C)C)cc3)cc2CC1C (stereo not given)	-2.1	92.0*	8.5	0.8	2.6	-5.5
COc1cccc(-c2nnc(-c3ccc4ccccc4c3)o2)c1	51.1*	-5.5	-59.7	·	10.3	55.7
COc1ccc(C(=O)Nc2ccc(C(=O)c3ccccc3)cc2)cc1	-1.2	·	·	·	·	·
Cc1cc2cc3c(cc2nc1SCC(=O)N1CCOCC1)OCO3	-0.2	1.8	-11.8	9.8	-11.3	·
CCc1cccc2sc(N3CCN(C(=O)c4ccc([N+](=O)[O-])o4)CC3)nc12	·	35.2	77.1*	11.9	-44.2	-76.6
Cc1ccc(-c2csc(=Nc3cccnc3)n2CCCN2CCCC2=O)cc1C	1.3	·	20.5	·	2.6	-17.7
CN(Cc1cccc(F)c1)C(=O)CN1CCN(S(=O)(=O)c2ccc3c(c2)OCCCO3)CC1	-2.4	1.6	-9.2	-1.6	-3.4	10.3
C[C@H]1CN([C@@H](C)CO)C(=O)Cc2cc(NC(=O)CCCCCC(=O)Nc3ccccc3N)ccc2O[C@H]1CN(C)Cc1ccc(Cl)c(Cl)c1	·	105.4*	·	-19.6	·	·
O=C1c2ccccc2C(=O)N1CCSc1ccccc1	·	-0.8	-47.3	50.0*	-27.7	·
CO[C@@H]1CN(C)C(=O)c2ccc(NC(=O)Nc3ccc4c(c3)OCO4)cc2OC[C@H](C)NC[C@H]1C	·	-5.3	·	92.8*	·	·
Cc1ccc(NC(=O)CN2C(=O)NC3(CCCCCCC3)C2=O)cc1C	-12.1	5.9	-33.4	-6.0	-10.9	32.7
SMILES	Wnt bcat act	C2C12 statin	MITF TRPM1 inh	esBAF inh	LMP1 NFkB inh	MITF act
Cc1[nH]n(C(N)=S)c(=O)c1N=Nc1ccc(S(=O)(=O)N2CCCC2)cc1	-0.2	4.2	2.0	52.8*	-9.6	·
COCC(=O)Nc1c(C(=O)Nc2ccc3c(c2)OCO3)oc2ccccc12	27.1	-0.2	-57.7	63.0*	-23.3	58.9
CCC(=O)Nc1ccc(N2CCN(Cc3ccccc3F)CC2)cc1	·	2.4	9.4	-3.5	-1.0	·
CN(C)C(=O)[C@@H]1[C@@H](CO)[C@@H]2Cn3c(ccc(-c4ccc(F)cc4)c3=O)[C@H]1N2CCc1ccccc1	·	1.1	·	-2.2	·	·
CCC(Sc1nc(=O)cc(N)n1CCc1ccccc1)C(=O)Nc1cc(C)on1 (stereo not given)	0.5	-0.7	1.6	2.3	0.0	-5.7
O=C(CCn1c(=O)oc2ccccc21)N1CCOCC1	·	2.1	12.6	-9.1	-26.7	·
O=C(CCN1C(=O)/C(=C/c2ccccc2Cl)SC1=S)Nc1cccnc1	-1.6	9.7	-7.0	-0.3	-6.0	7.3
COc1ccc(NC(=O)Nc2cccc(OC)c2)cc1	?	-5.6	-95.6	37.5	-9.3	96.5*
CC1(C)CNC(=O)c2sc(N3CCCCC3)nc2C1	·	·	-20.4	15.2	-10.7	·
CO[C@@H]1CN(C)C(=O)c2cc(NS(=O)(=O)c3ccccc3)ccc2OC[C@H](C)N(C)C[C@@H]1C	·	-9.7	·	-1.6	·	·
CC(=O)Nc1ccc(S(=O)(=O)N2CCCC2)cc1	-0.3	1.1	0.9	-1.1	71.2*	-2.2
COc1ccc(NC(=O)c2sc3nc(C)nc(N4CCN(c5ccccn5)CC4)c3c2C)cc1Cl	-1.3	-28.3	-21.4	-2.9	16.2	19.9
COc1ccc(NC(=O)c2cccc3c(-c4cccnc4)coc23)cc1	-3.4	7.1	·	5.5	·	·
Cc1noc(C)c1C(=O)OCC(=O)c1ccc[nH]1	-1.6	-1.5	5.3	8.9	-0.6	-2.9
Cc1cccc(-c2noc(C3CCCCC3)n2)c1	·	6.4	-40.5	63.3*	-32.0	36.7
FC(F)(F)c1cnc(Oc2cccc3ccccc23)c(Cl)c1	-1.3	·	3.4	·	7.3	0.9
CCCCC(=O)Nc1ccc(C(=O)Nc2cccnc2)cc1	·	6.1	-14.5	11.8	-11.8	13.0
O=C(COc1ccccc1C(=O)c1cnn(-c2ccccc2)c1)Nc1ccc2ccccc2c1	7.4	4.1	-108.0	82.3*	-19.6	113.6*
O=C(CCN1C(=O)/C(=C\C=C\c2ccccc2)SC1=S)Nc1ccccc1C(=O)O	3.1	-1.3	4.2	11.2	-12.0	-3.9
COc1ccc(OC)c(N)c1	-16.3	·	12.9	·	-0.6	-12.1
COc1ccc(Br)cc1C(C[N+](=O)[O-])c1c(N)n(C)c(=O)n(C)c1=O (stereo not given)	-3.0	·	80.1*	·	6.6	-80.2
CCOc1cc(C)c(Cl)cc1S(=O)(=O)N(C)C	·	14.7	-0.8	-11.0	-6.7	1.5
Cc1cc(C)nc(NC(=O)/C=C/c2ccccc2Cl)c1	43.8*	·	-53.1	·	-15.6	54.1
CCOC(=O)c1c(NC(=O)CSc2nc3nc(C)cc(C)n3n2)sc(CC)c1C	-0.1	0.8	-6.1	-6.9	-2.3	5.1
Cc1ccc(NC(=O)c2ccc3nc[nH]c3c2)c(O)c1	6.9	3.3	-23.4	50.5*	-14.2	27.1
CC(=O)OC(C(=O)Nc1nccs1)c1ccccc1 (stereo not given)	0.5	1.1	15.5	1.3	-8.2	·
CN(C(=O)COC(=O)c1cccc(Cl)c1)C1CCS(=O)(=O)C1 (stereo not given)	-0.9	7.2	-7.3	1.0	-0.6	7.4

Screening data as filed in PubChem.
